Source: PubChem BioAssay AID743386 (Vanderbilt Specialized Chemistry Center, 2014)

Target: Metabotropic glutamate receptor 7 (Rattus norvegicus) (UniProt P35400)
Test: glutamate curve shift by mGlu7 potentiators, cell-based, rat, GIRK per title (AID 743386)
Details: rat mGlu7/Ga15, glutamate CRC shift, calcium; glutamate EC50 left shift; at 10 µM; stronger effect = higher value

Chain of Metabotropic glutamate receptor 7 (Rattus norvegicus) (P35400 whole entry, looked up): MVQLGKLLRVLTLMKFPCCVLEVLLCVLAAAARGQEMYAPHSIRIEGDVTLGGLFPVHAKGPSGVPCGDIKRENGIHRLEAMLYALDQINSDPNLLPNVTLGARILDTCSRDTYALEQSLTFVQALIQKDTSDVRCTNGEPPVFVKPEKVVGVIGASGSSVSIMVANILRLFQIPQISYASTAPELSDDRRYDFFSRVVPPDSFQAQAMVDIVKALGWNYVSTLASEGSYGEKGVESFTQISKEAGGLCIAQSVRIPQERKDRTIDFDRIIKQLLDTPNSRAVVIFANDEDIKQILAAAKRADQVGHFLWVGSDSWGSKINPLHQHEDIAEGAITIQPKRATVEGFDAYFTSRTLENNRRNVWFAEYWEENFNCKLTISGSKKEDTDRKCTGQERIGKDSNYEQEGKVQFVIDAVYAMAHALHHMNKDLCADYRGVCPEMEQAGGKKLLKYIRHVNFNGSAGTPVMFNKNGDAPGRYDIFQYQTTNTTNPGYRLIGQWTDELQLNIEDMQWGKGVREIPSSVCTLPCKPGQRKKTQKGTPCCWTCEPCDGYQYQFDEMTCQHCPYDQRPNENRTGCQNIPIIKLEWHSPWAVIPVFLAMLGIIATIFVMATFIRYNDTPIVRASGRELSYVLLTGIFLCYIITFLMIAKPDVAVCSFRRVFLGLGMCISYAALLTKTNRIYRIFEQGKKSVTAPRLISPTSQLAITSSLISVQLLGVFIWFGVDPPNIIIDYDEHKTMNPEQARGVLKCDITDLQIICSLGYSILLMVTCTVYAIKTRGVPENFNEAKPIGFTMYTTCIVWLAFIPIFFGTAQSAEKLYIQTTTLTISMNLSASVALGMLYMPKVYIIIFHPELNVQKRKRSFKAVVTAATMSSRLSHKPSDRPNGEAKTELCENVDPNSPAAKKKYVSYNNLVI

COC(=O)c1ccc(-n2c(C)cc(C(=O)CSc3ccc(NC(C)=O)cc3)c2C)cc1
fold shift: 4.91
